Data reported in article PMC7156710, “The Sox2 transcription factor binds RNA”.

Columns and labels:
Assay in all cases: fluorescence anisotropy; 10 mM Tris-HEPES pH 7.5, 8% Ficoll, 0.05% NP-40, 135 mM KCl, 15 mM NaCl, 1 mM DTT, 0.1 mg/mL BSA; 2 nM DNA or 3 nM RNA; low values mean tight binding
Details in all cases: protein: recombinant; tags: N-terminal His6 and thrombin site, not removed; label: 3' fluorescein; hairpin; structured_RNA
[1] = biological target: Sox2-HMG (His6 retained) E78A (Homo sapiens, UniProt P48431 38-121, E78A)
In short: (§1)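 Alanine-substituted Sox2-HMG domains were made by site-directed mutagenesis and Ni-NTA purified with the His6 tag retained. They were titrated against 2 nM fluorescein-labeled DNA or 3 nM fluorescein-labeled RNA in Tris-HEPES pH 7.5 binding buffer for at least 1 h. Polarization was read on a CLARIOstar, with triplicate titrations each read three times. Dissociation constants were fit in Kaleidagraph and expressed as the mutant-to-wild-type ratio.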

[2] = biological target: Sox2-HMG (His6 retained) S72A (Homo sapiens, UniProt P48431 38-121, S72A)
In short: as §1

[3] = biological target: Sox2-HMG (His6 retained) E104A (Homo sapiens, UniProt P48431 38-121, E104A)
In short: as §1

[4] = biological target: Sox2-HMG (His6 retained) K58A (Homo sapiens, UniProt P48431 38-121, K58A)
In short: as §1

[5] = biological target: Sox2-HMG (His6 retained) H67A (Homo sapiens, UniProt P48431 38-121, H67A)
In short: as §1

[6] = biological target: Sox2-HMG (His6 retained) K42A (Homo sapiens, UniProt P48431 38-121, K42A)
In short: as §1

[7] = biological target: Sox2-HMG (His6 retained) M45A (Homo sapiens, UniProt P48431 38-121, M45A)
In short: as §1

[8] = biological target: Sox2-HMG (His6 retained) N63A (Homo sapiens, UniProt P48431 38-121, N63A)
In short: as §1

[9] = biological target: Sox2-HMG (His6 retained) K115A (Homo sapiens, UniProt P48431 38-121, K115A)
In short: as §1

[10] = biological target: Sox2-HMG (His6 retained) E70A (Homo sapiens, UniProt P48431 38-121, E70A)
In short: as §1

[11] = biological target: Sox2-HMG (His6 retained) K87A (Homo sapiens, UniProt P48431 38-121, K87A)
In short: as §1

[12] = biological target: Sox2-HMG (His6 retained) W79A (Homo sapiens, UniProt P48431 38-121, W79A)
In short: as §1

[13] = biological target: Sox2-HMG (His6 retained) E62A (Homo sapiens, UniProt P48431 38-121, E62A)
In short: as §1

[14] = biological target: Sox2-HMG (His6 retained) R114A (Homo sapiens, UniProt P48431 38-121, R114A)
In short: as §1

[15] = biological target: Sox2-HMG (His6 retained) S69A (Homo sapiens, UniProt P48431 38-121, S69A)
In short: as §1

[16] = biological target: Sox2-HMG (His6 retained) R96A (Homo sapiens, UniProt P48431 38-121, R96A)
In short: as §1

[17] = biological target: Sox2-HMG (His6 retained) R40A (Homo sapiens, UniProt P48431 38-121, R40A)
In short: as §1

[18] = biological target: Sox2-HMG (His6 retained) W51A (Homo sapiens, UniProt P48431 38-121, W51A)
In short: as §1

[19] = biological target: Sox2-HMG (His6 retained) S83A (Homo sapiens, UniProt P48431 38-121, S83A)
In short: as §1

[20] = biological target: Sox2-HMG (His6 retained) R111A (Homo sapiens, UniProt P48431 38-121, R111A)
In short: as §1

[21] = biological target: Sox2-HMG (His6 retained) E84A (Homo sapiens, UniProt P48431 38-121, E84A)
In short: as §1

[22] = biological target: Sox2-HMG (His6 retained) K95A (Homo sapiens, UniProt P48431 38-121, K95A)
In short: as §1

[23] = biological target: Sox2-HMG (His6 retained) F48A (Homo sapiens, UniProt P48431 38-121, F48A)
In short: as §1

[24] = biological target: Sox2-HMG (His6 retained) R74A (Homo sapiens, UniProt P48431 38-121, R74A)
In short: as §1

[25] = biological target: Sox2-HMG (His6 retained) Q61A (Homo sapiens, UniProt P48431 38-121, Q61A)
In short: as §1

[26] = biological target: Sox2-HMG (His6 retained) R88A (Homo sapiens, UniProt P48431 38-121, R88A)
In short: as §1

[27] = biological target: Sox2-HMG (His6 retained) K73A (Homo sapiens, UniProt P48431 38-121, K73A)
In short: as §1

[28] = biological target: Sox2-HMG (His6 retained) E86A (Homo sapiens, UniProt P48431 38-121, E86A)
In short: as §1

[29] = biological target: Sox2-HMG (His6 retained) R53A (Homo sapiens, UniProt P48431 38-121, R53A)
In short: as §1

[30] = biological target: Sox2-HMG (His6 retained) R113A (Homo sapiens, UniProt P48431 38-121, R113A)
In short: as §1

[31] = biological target: Sox2-HMG (His6 retained) T85A (Homo sapiens, UniProt P48431 38-121, T85A)
In short: as §1

[32] = biological target: Sox2-HMG (His6 retained) M49A (Homo sapiens, UniProt P48431 38-121, M49A)
In short: as §1

[33] = biological target: Sox2-HMG (His6 retained) R56A (Homo sapiens, UniProt P48431 38-121, R56A)
In short: as §1

[34] = biological target: Sox2-HMG (His6 retained) K80A (Homo sapiens, UniProt P48431 38-121, K80A)
In short: as §1

[35] = biological target: Sox2-HMG (His6 retained) Y110A (Homo sapiens, UniProt P48431 38-121, Y110A)
In short: as §1

[36] = biological target: Sox2-HMG (His6 retained) K103A (Homo sapiens, UniProt P48431 38-121, K103A)
In short: as §1

[37] = biological target: Sox2-HMG (His6 retained) K109A (Homo sapiens, UniProt P48431 38-121, K109A)
In short: as §1

[38] = biological target: Sox2-HMG (His6 retained) R43A (Homo sapiens, UniProt P48431 38-121, R43A)
In short: as §1

[39] = biological target: Sox2-HMG (His6 retained) R57A (Homo sapiens, UniProt P48431 38-121, R57A)
In short: as §1

[40] = biological target: Sox2-HMG (His6 retained) R98A (Homo sapiens, UniProt P48431 38-121, R98A)
In short: as §1

[41] = biological target: Sox2-HMG (His6 retained) N68A (Homo sapiens, UniProt P48431 38-121, N68A)
In short: as §1

[42] = biological target: Sox2-HMG (His6 retained) P112A (Homo sapiens, UniProt P48431 38-121, P112A)
In short: as §1

[43] = biological target: Sox2-HMG (His6 retained) N46A (Homo sapiens, UniProt P48431 38-121, N46A)
In short: as §1

[44] = biological target: Sox2-HMG (His6 retained) K65A (Homo sapiens, UniProt P48431 38-121, K65A)
In short: as §1

[45] = biological target: Sox2-HMG (His6 retained) H101A (Homo sapiens, UniProt P48431 38-121, H101A)
In short: as §1

[46] = biological target: Sox2-HMG (His6 retained) P64A (Homo sapiens, UniProt P48431 38-121, P64A)
In short: as §1

[47] = biological target: Sox2-HMG (His6 retained) M66A (Homo sapiens, UniProt P48431 38-121, M66A)
In short: as §1

[48] = biological target: Sox2-HMG (His6 retained) H105A (Homo sapiens, UniProt P48431 38-121, H105A)
In short: as §1

Sox2-HMG (His6 retained) P64A, sequence (P48431 other isoform, or with tags, fused parts or gaps P64A | P64A P64A): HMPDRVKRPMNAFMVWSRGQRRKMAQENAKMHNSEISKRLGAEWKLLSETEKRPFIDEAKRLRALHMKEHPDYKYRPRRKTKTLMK
Sox2-HMG (His6 retained) R111A, sequence (P48431 other isoform, or with tags, fused parts or gaps R111A | R111A R111A): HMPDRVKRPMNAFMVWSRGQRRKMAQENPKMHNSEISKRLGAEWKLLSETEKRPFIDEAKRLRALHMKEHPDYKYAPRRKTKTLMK
Sox2-HMG (His6 retained) H101A, sequence (P48431 other isoform, or with tags, fused parts or gaps H101A | H101A H101A): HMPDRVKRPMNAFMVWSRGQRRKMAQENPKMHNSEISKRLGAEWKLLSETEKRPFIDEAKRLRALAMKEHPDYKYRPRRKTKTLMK
Sox2-HMG (His6 retained) K73A, sequence (P48431 other isoform, or with tags, fused parts or gaps K73A | K73A K73A): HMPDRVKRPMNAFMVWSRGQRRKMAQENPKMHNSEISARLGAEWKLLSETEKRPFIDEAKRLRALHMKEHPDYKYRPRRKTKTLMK
Sox2-HMG (His6 retained) K87A, sequence (P48431 other isoform, or with tags, fused parts or gaps K87A | K87A K87A): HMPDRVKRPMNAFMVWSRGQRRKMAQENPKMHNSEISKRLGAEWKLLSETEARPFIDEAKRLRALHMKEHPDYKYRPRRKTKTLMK
Sox2-HMG (His6 retained) S69A, sequence (P48431 other isoform, or with tags, fused parts or gaps S69A | S69A S69A): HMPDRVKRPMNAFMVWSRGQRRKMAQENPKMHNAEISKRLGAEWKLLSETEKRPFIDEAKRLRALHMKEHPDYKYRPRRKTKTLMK
Sox2-HMG (His6 retained) R114A, sequence (P48431 other isoform, or with tags, fused parts or gaps R114A | R114A R114A): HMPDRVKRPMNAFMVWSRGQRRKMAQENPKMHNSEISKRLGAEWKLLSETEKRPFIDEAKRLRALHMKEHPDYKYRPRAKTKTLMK
Sox2-HMG (His6 retained) R43A, sequence (P48431 other isoform, or with tags, fused parts or gaps R43A | R43A R43A): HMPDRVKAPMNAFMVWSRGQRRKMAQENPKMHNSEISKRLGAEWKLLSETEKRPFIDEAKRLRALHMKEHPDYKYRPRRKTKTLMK
Sox2-HMG (His6 retained) E104A, sequence (P48431 other isoform, or with tags, fused parts or gaps E104A | E104A E104A): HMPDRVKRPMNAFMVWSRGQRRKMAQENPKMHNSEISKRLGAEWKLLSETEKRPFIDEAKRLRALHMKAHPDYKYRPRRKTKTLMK
Sox2-HMG (His6 retained) T85A, sequence (P48431 other isoform, or with tags, fused parts or gaps T85A | T85A T85A): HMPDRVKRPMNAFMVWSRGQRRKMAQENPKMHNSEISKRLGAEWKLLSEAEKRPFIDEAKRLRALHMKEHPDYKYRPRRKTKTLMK
Sox2-HMG (His6 retained) R74A, sequence (P48431 other isoform, or with tags, fused parts or gaps R74A | R74A R74A): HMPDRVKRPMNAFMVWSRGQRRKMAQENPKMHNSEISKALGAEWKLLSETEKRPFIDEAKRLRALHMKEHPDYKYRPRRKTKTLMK
Sox2-HMG (His6 retained) H105A, sequence (P48431 other isoform, or with tags, fused parts or gaps H105A | H105A H105A): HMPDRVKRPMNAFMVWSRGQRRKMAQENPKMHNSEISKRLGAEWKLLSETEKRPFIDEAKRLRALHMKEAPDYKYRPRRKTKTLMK
Sox2-HMG (His6 retained) E84A, sequence (P48431 other isoform, or with tags, fused parts or gaps E84A | E84A E84A): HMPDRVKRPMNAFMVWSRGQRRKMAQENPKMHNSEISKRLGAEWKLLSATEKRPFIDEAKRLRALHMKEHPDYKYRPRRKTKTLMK
Sox2-HMG (His6 retained) R96A, sequence (P48431 other isoform, or with tags, fused parts or gaps R96A | R96A R96A): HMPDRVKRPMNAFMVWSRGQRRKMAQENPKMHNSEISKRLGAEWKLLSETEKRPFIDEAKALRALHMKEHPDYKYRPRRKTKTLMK
Sox2-HMG (His6 retained) W51A, sequence (P48431 other isoform, or with tags, fused parts or gaps W51A | W51A W51A): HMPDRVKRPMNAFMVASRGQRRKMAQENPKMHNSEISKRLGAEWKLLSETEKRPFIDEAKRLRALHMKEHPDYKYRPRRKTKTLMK
Sox2-HMG (His6 retained) N46A, sequence (P48431 other isoform, or with tags, fused parts or gaps N46A | N46A N46A): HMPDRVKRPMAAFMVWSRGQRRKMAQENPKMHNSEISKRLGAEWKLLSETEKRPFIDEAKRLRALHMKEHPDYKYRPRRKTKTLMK
Sox2-HMG (His6 retained) E86A, sequence (P48431 other isoform, or with tags, fused parts or gaps E86A | E86A E86A): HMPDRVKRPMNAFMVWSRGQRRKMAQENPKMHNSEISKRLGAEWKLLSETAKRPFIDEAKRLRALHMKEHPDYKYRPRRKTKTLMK
Sox2-HMG (His6 retained) M66A, sequence (P48431 other isoform, or with tags, fused parts or gaps M66A | M66A M66A): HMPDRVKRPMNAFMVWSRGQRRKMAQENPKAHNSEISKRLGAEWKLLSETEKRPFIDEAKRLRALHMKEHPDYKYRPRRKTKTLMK
Sox2-HMG (His6 retained) K115A, sequence (P48431 other isoform, or with tags, fused parts or gaps K115A | K115A K115A): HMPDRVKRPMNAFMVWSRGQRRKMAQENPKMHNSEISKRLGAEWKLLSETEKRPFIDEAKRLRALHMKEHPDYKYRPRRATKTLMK
Sox2-HMG (His6 retained) R113A, sequence (P48431 other isoform, or with tags, fused parts or gaps R113A | R113A R113A): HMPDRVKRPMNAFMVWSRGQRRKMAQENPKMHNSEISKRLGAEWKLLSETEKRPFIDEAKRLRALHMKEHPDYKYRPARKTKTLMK
Sox2-HMG (His6 retained) K42A, sequence (P48431 other isoform, or with tags, fused parts or gaps K42A | K42A K42A): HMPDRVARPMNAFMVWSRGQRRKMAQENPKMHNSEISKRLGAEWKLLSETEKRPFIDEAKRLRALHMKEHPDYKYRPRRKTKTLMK
Sox2-HMG (His6 retained) K65A, sequence (P48431 other isoform, or with tags, fused parts or gaps K65A | K65A K65A): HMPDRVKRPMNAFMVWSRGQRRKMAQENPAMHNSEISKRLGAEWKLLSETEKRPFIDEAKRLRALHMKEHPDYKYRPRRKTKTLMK
Sox2-HMG (His6 retained) Y110A, sequence (P48431 other isoform, or with tags, fused parts or gaps Y110A | Y110A Y110A): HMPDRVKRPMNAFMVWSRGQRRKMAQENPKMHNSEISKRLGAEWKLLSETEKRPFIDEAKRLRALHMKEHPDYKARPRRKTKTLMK
Sox2-HMG (His6 retained) R98A, sequence (P48431 other isoform, or with tags, fused parts or gaps R98A | R98A R98A): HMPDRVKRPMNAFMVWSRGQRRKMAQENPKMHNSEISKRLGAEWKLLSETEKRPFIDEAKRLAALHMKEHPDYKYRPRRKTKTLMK
Sox2-HMG (His6 retained) R57A, sequence (P48431 other isoform, or with tags, fused parts or gaps R57A | R57A R57A): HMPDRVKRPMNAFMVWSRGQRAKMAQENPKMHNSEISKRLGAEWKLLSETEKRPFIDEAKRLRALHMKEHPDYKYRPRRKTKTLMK
Sox2-HMG (His6 retained) N68A, sequence (P48431 other isoform, or with tags, fused parts or gaps N68A | N68A N68A): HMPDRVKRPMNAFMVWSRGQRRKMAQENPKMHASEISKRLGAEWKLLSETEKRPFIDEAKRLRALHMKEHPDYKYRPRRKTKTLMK
Sox2-HMG (His6 retained) K58A, sequence (P48431 other isoform, or with tags, fused parts or gaps K58A | K58A K58A): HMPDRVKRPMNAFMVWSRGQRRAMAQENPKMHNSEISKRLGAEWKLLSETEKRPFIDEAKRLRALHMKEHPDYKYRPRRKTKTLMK
Sox2-HMG (His6 retained) S83A, sequence (P48431 other isoform, or with tags, fused parts or gaps S83A | S83A S83A): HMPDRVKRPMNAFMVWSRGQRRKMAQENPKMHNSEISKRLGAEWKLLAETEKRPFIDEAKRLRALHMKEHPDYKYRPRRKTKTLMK
Sox2-HMG (His6 retained) E62A, sequence (P48431 other isoform, or with tags, fused parts or gaps E62A | E62A E62A): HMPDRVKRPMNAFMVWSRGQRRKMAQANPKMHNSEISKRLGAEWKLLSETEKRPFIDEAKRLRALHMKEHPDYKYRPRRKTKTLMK
Sox2-HMG (His6 retained) N63A, sequence (P48431 other isoform, or with tags, fused parts or gaps N63A | N63A N63A): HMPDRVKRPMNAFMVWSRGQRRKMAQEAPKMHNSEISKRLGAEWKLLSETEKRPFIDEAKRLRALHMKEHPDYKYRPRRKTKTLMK
Sox2-HMG (His6 retained) M49A, sequence (P48431 other isoform, or with tags, fused parts or gaps M49A | M49A M49A): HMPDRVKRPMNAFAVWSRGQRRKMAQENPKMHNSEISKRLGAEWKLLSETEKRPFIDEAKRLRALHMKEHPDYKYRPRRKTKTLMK
Sox2-HMG (His6 retained) M45A, sequence (P48431 other isoform, or with tags, fused parts or gaps M45A | M45A M45A): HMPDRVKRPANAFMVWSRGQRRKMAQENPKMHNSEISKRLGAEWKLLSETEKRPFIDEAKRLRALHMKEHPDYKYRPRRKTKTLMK
Sox2-HMG (His6 retained) E78A, sequence (P48431 other isoform, or with tags, fused parts or gaps E78A | E78A E78A): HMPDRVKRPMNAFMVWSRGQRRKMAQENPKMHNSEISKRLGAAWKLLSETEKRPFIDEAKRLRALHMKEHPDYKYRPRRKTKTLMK
Sox2-HMG (His6 retained) K80A, sequence (P48431 other isoform, or with tags, fused parts or gaps K80A | K80A K80A): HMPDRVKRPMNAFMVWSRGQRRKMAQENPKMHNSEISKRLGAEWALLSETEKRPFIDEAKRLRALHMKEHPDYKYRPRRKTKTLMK
Sox2-HMG (His6 retained) W79A, sequence (P48431 other isoform, or with tags, fused parts or gaps W79A | W79A W79A): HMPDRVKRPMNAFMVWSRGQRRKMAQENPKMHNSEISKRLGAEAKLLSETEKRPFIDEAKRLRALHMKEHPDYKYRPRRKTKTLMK
Sox2-HMG (His6 retained) K109A, sequence (P48431 other isoform, or with tags, fused parts or gaps K109A | K109A K109A): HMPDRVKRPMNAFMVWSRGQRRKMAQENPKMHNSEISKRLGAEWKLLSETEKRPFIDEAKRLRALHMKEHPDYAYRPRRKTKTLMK
Sox2-HMG (His6 retained) H67A, sequence (P48431 other isoform, or with tags, fused parts or gaps H67A | H67A H67A): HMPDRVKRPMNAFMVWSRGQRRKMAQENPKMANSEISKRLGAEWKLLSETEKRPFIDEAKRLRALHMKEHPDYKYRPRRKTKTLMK
Sox2-HMG (His6 retained) P112A, sequence (P48431 other isoform, or with tags, fused parts or gaps P112A | P112A P112A): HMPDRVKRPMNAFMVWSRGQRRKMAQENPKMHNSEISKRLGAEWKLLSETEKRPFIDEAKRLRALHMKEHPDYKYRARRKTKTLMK
Sox2-HMG (His6 retained) R88A, sequence (P48431 other isoform, or with tags, fused parts or gaps R88A | R88A R88A): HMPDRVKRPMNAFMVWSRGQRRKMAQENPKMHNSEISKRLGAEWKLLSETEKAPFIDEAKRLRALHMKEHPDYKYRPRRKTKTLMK
Sox2-HMG (His6 retained) Q61A, sequence (P48431 other isoform, or with tags, fused parts or gaps Q61A | Q61A Q61A): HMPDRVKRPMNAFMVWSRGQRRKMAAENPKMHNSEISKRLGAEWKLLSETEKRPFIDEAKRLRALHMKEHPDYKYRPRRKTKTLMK
Sox2-HMG (His6 retained) K95A, sequence (P48431 other isoform, or with tags, fused parts or gaps K95A | K95A K95A): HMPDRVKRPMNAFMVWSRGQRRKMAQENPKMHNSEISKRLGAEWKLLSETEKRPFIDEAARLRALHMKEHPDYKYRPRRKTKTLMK
Sox2-HMG (His6 retained) R53A, sequence (P48431 other isoform, or with tags, fused parts or gaps R53A | R53A R53A): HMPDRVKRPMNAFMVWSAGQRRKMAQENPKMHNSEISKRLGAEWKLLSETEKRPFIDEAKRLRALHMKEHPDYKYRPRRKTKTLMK
Sox2-HMG (His6 retained) S72A, sequence (P48431 other isoform, or with tags, fused parts or gaps S72A | S72A S72A): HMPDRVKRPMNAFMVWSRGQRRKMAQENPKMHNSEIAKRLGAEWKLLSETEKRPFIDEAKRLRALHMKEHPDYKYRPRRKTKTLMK
Sox2-HMG (His6 retained) K103A, sequence (P48431 other isoform, or with tags, fused parts or gaps K103A | K103A K103A): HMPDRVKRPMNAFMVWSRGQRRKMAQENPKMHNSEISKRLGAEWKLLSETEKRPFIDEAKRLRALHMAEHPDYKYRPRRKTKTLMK
Sox2-HMG (His6 retained) R56A, sequence (P48431 other isoform, or with tags, fused parts or gaps R56A | R56A R56A): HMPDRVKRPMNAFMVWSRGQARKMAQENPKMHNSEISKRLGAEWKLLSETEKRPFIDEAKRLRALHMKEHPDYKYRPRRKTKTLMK
Sox2-HMG (His6 retained) R40A, sequence (P48431 other isoform, or with tags, fused parts or gaps R40A | R40A R40A): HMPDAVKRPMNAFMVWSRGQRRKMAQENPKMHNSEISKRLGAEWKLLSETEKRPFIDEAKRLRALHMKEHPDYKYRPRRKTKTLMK

GGUCUUAAGGUGCGGGCGAAAGUCUGUACCUCUGGGACC was tested, and the binding signal [1] was 0.9 ± 0.5 Kd(mutant)/Kd(WT), the binding signal [2] was 1 ± 0.6 Kd(mutant)/Kd(WT) and the binding signal [3] was 1 ± 0.5 Kd(mutant)/Kd(WT). For the same sequence, the binding signal [4] was 0.8 ± 0.4 Kd(mutant)/Kd(WT), the binding signal [5] was 3.7 ± 1.7 Kd(mutant)/Kd(WT) and the binding signal [6] was 7.9 ± 2.7 Kd(mutant)/Kd(WT). For the same sequence, the binding signal [7] was 0.9 ± 0.5 Kd(mutant)/Kd(WT), the binding signal [8] was 1.3 ± 0.2 Kd(mutant)/Kd(WT) and the binding signal [9] was 3.6 ± 1.4 Kd(mutant)/Kd(WT). The binding signal [10] was 1.2 ± 0.4 Kd(mutant)/Kd(WT), the binding signal [11] was 4.1 ± 1.4 Kd(mutant)/Kd(WT) and the binding signal [12] was 50 ± 19 Kd(mutant)/Kd(WT). The binding signal [13] was 1.6 ± 0.8 Kd(mutant)/Kd(WT), the binding signal [14] was 9.2 ± 2.3 Kd(mutant)/Kd(WT) and the binding signal [15] was 1.6 ± 0.5 Kd(mutant)/Kd(WT). For the same sequence, the binding signal [16] was 0.8 ± 0.3 Kd(mutant)/Kd(WT), the binding signal [17] was 2.7 ± 0.3 Kd(mutant)/Kd(WT) and the binding signal [18] was 78 ± 13 Kd(mutant)/Kd(WT). The binding signal [19] was 1.8 ± 0.6 Kd(mutant)/Kd(WT), the binding signal [20] was 2.2 ± 1.2 Kd(mutant)/Kd(WT) and the binding signal [21] was 0.9 ± 0.5 Kd(mutant)/Kd(WT). The binding signal [22] was 3.2 ± 1.2 Kd(mutant)/Kd(WT), the binding signal [23] was 16 ± 2 Kd(mutant)/Kd(WT) and the binding signal [24] was 0.9 ± 0.5 Kd(mutant)/Kd(WT). The binding signal [25] was 0.8 ± 0.5 Kd(mutant)/Kd(WT), the binding signal [26] was 0.7 ± 0.2 Kd(mutant)/Kd(WT) and the binding signal [27] was 6.9 ± 0.2 Kd(mutant)/Kd(WT). For the same sequence, the binding signal [28] was 0.9 ± 0.6 Kd(mutant)/Kd(WT), the binding signal [29] was 1.7 ± 0.6 Kd(mutant)/Kd(WT) and the binding signal [30] was 3.1 ± 1.3 Kd(mutant)/Kd(WT). For the same sequence, the binding signal [31] was 0.9 ± 0.3 Kd(mutant)/Kd(WT), the binding signal [32] was 0.7 ± 0.4 Kd(mutant)/Kd(WT) and the binding signal [33] was 3 ± 0.3 Kd(mutant)/Kd(WT). For the same sequence, the binding signal [34] was 40 ± 15 Kd(mutant)/Kd(WT), the binding signal [35] was 1.7 ± 0.6 Kd(mutant)/Kd(WT) and the binding signal [36] was 2.5 ± 1.1 Kd(mutant)/Kd(WT). For the same sequence, the binding signal [37] was 7.4 ± 2.5 Kd(mutant)/Kd(WT), the binding signal [38] was 2.8 ± 0.6 Kd(mutant)/Kd(WT) and the binding signal [39] was 1.3 ± 0.5 Kd(mutant)/Kd(WT). For the same sequence, the binding signal [40] was 5.5 ± 1.9 Kd(mutant)/Kd(WT), the binding signal [41] was 1 ± 0.1 Kd(mutant)/Kd(WT) and the binding signal [42] was 1.8 ± 0.8 Kd(mutant)/Kd(WT). The binding signal [43] was 3.5 ± 1.1 Kd(mutant)/Kd(WT), the binding signal [44] was 2.6 ± 0.7 Kd(mutant)/Kd(WT) and the binding signal [45] was 2.2 ± 0.9 Kd(mutant)/Kd(WT). For the same sequence, the binding signal [46] was 2 ± 0.7 Kd(mutant)/Kd(WT), the binding signal [47] was 1.3 ± 0.5 Kd(mutant)/Kd(WT) and the binding signal [48] was 2 ± 1 Kd(mutant)/Kd(WT).
